PubChem BioAssay
Values joined by “and” are separate entries in the source; they are usually repeats but may differ in a detail not shown here. Equal entries are not always repeated. For part of these data: Entries with a potency or affinity are not part of this list. This is one part of the list. Active and inactive are the calls of the source. Unless noted, how the calls were made is not given here.

Columns and labels:
[1] = biological target: Ras-related C3 botulinum toxin substrate 1 (Homo sapiens) (UniProt P63000); test: wildtype Rac1 GTP binding inhibitors, dose response, biochemical, multiplex bead flow cytometry (AID 1340;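 active means dose curve with midpoint inside tested range, moderate steepness, plateau gap beyond fit error, low compound glow and bead-link interference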); settings: GST-Rac1 beads, Bodipy-FL-GTP binding; at 100 µM (top of the series) unless noted
[2] = biological target: GTPase HRas (Homo sapiens) (UniProt P01112); test: inhibitors of GTP binding to wildtype Ras, dose response, biochemical, multiplex bead flow cytometry (AID 1335;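 active means fitted half-maximal concentration within 10 nM to 100 µM, steepness 0.5 to 2, significant signal drop, low assay interference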); settings: bead-based flow cytometry, Bodipy-GTP binding to GST-Ras; at 100 µM (top of the series) unless noted
[3] = biological target: GTPase HRas (Homo sapiens) (UniProt P01112); test: activated Ras mutant GTP binding inhibitors, dose response, biochemical, multiplex bead flow cytometry (AID 1341;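 active means dose-response curve with midpoint inside the tested range, moderate steepness, significant amplitude and little compound fluorescence or bead-attachment interference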;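 further: GST-tagged constitutively activated Ras mutant immobilized on beads and multiplexed with other GTPases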)
[4] = system: Ras-related protein Rab-7a (dog), GTP binding; test: Rab7 GTP binding inhibitors, potency, dose response, biochemical, wildtype, multiplex bead flow cytometry (AID 1336)
[5] = biological target: Cell division control protein 42 homolog (Homo sapiens) (UniProt P60953); test: wildtype Cdc42 GTP-binding inhibitors, dose response, biochemical, multiplex bead flow cytometry, Bodipy-FL-GTP (AID 1334;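 active means fitted half-maximal concentration within the tested range, moderate curve steepness, significant signal drop, and little compound fluorescence or bead-linkage interference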); settings: bead-based flow cytometry, Bodipy-FL-GTP binding to GST-Cdc42; at 100 µM (top of the series) unless noted
[6] = biological target: Regulator of G-protein signaling 16 (Homo sapiens) (UniProt O15492); test: modulators of RGS–Galpha-o binding, primary screen, biochemical, multiplexed beads, flow cytometry, RGS4/7/8/16/19 (AID 1504); settings: multiplexed bead flow cytometry, measured here: RGS16 interaction, at 10 µM;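 further: fluorescently labeled Galpha-o bound to GDP with aluminium fluoride binding biotinylated RGS beads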
[7] = biological target: Regulator of G-protein signaling 19 (Homo sapiens) (UniProt P49795); test: as above; settings: multiplexed bead flow cytometry, measured here: RGS19 interaction, at 10 µM
[8] = biological target: Regulator of G-protein signaling 4 (Homo sapiens) + Guanine nucleotide-binding protein G(o) subunit alpha (Homo sapiens) (UniProt P49798+P09471); test: as above; settings: multiplexed bead flow cytometry, at 10 µM
[9] = biological target: Regulator of G-protein signaling 7 (Homo sapiens) (UniProt P49802); test: as above; settings: multiplexed bead flow cytometry, measured here: RGS7 interaction, at 10 µM
[10] = biological target: Regulator of G-protein signaling 8 (Homo sapiens) (UniProt P57771); test: as above; settings: multiplexed bead flow cytometry, measured here: RGS8 interaction, at 10 µM
[11] = disruption of biotin probe capture by avidin, counter-screen for RGS protein interaction modulators, biochemical, flow cytometry, bead-based (AID 1783;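 active means inhibition above 50%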;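 further: median green fluorescence of gated singlet beads compared with DMSO control wells; 0% = DMSO wells and 100% = complete loss of bead fluorescence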); settings: streptavidin beads, fluorescein-biotin binding; at 10 µM, stronger effect = higher value
[12] = biological target: Guanine nucleotide-binding protein G(o) subunit alpha (Homo sapiens) (UniProt P09471); test: RGS8-Galphao binding modulators, confirmation, biochemical, multiplexed bead flow cytometry, single concentration (AID 1836; in the data active means binding response below about 72% or above about 130%; inactive means in between;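 further: Galphao activated as GDP AlF4 complex before binding bead RGS8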); settings: bead-based flow cytometry RGS8-Galphao binding, fluorescence; at 10 µM; actives lie on both sides
[13] = biological target: Guanine nucleotide-binding protein G(o) subunit alpha (Homo sapiens) (UniProt P09471); test: RGS7-Galphao binding modulators, confirmation, biochemical, multiplexed bead flow cytometry, single concentration (AID 1837; in the data active means response below about 75% or above about 130%; inactive means in between;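 further: fluorescent Galphao activated with GDP and aluminum fluoride binding bead-coupled RGS7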); settings: bead-based flow cytometry RGS7-Galphao binding; at 10 µM; actives lie on both sides
[14] = biological target: Regulator of G-protein signaling 16 (Homo sapiens) + Guanine nucleotide-binding protein G(o) subunit alpha (Homo sapiens) (UniProt O15492+P09471); test: modulators of RGS16-Galphao protein binding, confirmation, biochemical, single concentration, multiplexed bead flow cytometry (AID 1838; in the data active means response below about 74% or above about 130%; inactive means in between;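 further: Galphao activated as the GDP aluminium fluoride complex binding bead-coupled RGS16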); settings: bead-based flow cytometry, at 10 µM, actives lie on both sides
[15] = biological target: Guanine nucleotide-binding protein G(o) subunit alpha (Homo sapiens) (UniProt P09471); test: modulators of RGS4-Galphao protein binding, confirmation, biochemical, single concentration, multiplexed bead flow cytometry (AID 1840; in the data active means binding response below about 74% or above about 130%; inactive means in between); settings: at 10 µM, actives lie on both sides
[16] = biological target: Guanine nucleotide-binding protein G(o) subunit alpha (Homo sapiens) + Regulator of G-protein signaling 19 (Homo sapiens) (UniProt P09471+P49795); test: regulators of RGS19-Galphao binding, confirmation, biochemical, single point, multiplexed bead flow cytometry (AID 1841; in the data active means response below about 50% or above about 160%; inactive means in between;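 further: 100% = no compound control and 0% = blank background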); settings: bead-based flow cytometry RGS19-Galphao binding; at 10 µM; actives lie on both sides
Guanine nucleotide-binding protein G(o) subunit alpha (Homo sapiens) + Regulator of G-protein signaling 19 (Homo sapiens), sequence (P09471 whole entry, looked up): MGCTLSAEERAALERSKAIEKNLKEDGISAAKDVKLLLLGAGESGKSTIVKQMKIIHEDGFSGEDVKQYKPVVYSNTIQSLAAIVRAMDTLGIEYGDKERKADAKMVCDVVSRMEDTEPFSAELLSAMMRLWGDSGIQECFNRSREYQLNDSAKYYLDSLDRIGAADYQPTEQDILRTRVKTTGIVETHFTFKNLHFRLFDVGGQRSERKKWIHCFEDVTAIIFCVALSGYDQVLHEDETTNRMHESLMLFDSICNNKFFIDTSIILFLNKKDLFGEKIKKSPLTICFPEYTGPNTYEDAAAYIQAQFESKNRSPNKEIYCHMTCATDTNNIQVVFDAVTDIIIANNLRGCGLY
Guanine nucleotide-binding protein G(o) subunit alpha (Homo sapiens) + Regulator of G-protein signaling 19 (Homo sapiens), sequence (P49795 whole entry, looked up): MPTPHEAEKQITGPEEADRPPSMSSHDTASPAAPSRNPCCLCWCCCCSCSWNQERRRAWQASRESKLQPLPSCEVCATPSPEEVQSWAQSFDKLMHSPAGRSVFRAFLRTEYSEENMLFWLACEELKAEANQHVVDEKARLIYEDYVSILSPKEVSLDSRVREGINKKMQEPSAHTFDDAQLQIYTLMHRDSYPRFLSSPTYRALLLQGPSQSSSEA

GTPase HRas (Homo sapiens), sequence (P01112 whole entry, looked up): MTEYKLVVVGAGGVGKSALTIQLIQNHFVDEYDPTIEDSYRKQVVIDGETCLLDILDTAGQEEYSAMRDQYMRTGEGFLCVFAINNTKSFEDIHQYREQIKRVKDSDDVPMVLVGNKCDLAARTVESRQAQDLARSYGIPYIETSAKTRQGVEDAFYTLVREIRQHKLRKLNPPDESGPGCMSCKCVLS
Regulator of G-protein signaling 4 (Homo sapiens) + Guanine nucleotide-binding protein G(o) subunit alpha (Homo sapiens), sequence (P09471 whole entry, looked up): as the sequence (P09471 whole entry, looked up) above
Regulator of G-protein signaling 4 (Homo sapiens) + Guanine nucleotide-binding protein G(o) subunit alpha (Homo sapiens), sequence (P49798 whole entry, looked up): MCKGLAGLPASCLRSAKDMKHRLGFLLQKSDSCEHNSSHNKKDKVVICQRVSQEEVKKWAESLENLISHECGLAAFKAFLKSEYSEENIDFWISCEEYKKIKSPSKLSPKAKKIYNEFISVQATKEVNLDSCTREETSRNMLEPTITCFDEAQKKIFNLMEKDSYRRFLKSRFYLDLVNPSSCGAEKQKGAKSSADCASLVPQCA
Guanine nucleotide-binding protein G(o) subunit alpha (Homo sapiens), sequence (P09471 whole entry, looked up): as the sequence (P09471 whole entry, looked up) above
Regulator of G-protein signaling 16 (Homo sapiens) + Guanine nucleotide-binding protein G(o) subunit alpha (Homo sapiens), sequence (O15492 whole entry, looked up): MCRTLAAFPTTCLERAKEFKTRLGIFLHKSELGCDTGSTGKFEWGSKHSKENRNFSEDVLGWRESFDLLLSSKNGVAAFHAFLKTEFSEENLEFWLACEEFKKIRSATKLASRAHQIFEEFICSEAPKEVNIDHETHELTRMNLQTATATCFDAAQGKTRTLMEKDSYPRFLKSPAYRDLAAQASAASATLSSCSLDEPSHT
Regulator of G-protein signaling 16 (Homo sapiens) + Guanine nucleotide-binding protein G(o) subunit alpha (Homo sapiens), sequence (P09471 whole entry, looked up): as the sequence (P09471 whole entry, looked up) above
Cell division control protein 42 homolog (Homo sapiens), sequence (P60953 whole entry, looked up): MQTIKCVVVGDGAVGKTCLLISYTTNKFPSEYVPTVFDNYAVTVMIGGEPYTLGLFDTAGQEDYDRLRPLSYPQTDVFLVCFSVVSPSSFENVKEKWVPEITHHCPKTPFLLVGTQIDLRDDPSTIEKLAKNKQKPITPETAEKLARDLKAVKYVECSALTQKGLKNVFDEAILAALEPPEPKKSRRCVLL

CCn1cc(C(=O)OCC(=O)c2cc(C)n(-c3ccc(OC(F)F)cc3)c2C)c(=O)c2ccc(C)nc21
GTP binding signal, raw median fluorescence (lower = inhibition) (MCF (arbitrary fluorescence units)) [1]: 148

O=C(O)c1ccccc1Sc1ncnc2sc3c(c12)CCC3
GTP binding, percent of control [2]: 118%
outcome [3]: inactive

Cc1cc(C)c(C)c(C(=O)c2ccccc2C(=O)O)c1C
GTP binding, percent of control [2]: 122%
outcome [4]: inactive
outcome [3]: inactive

CC(=O)Oc1ccc2c(c1)Oc1cc(OC(C)=O)ccc1C21OC(=O)c2ccccc21
GTP binding signal, raw median fluorescence (lower = inhibition) (MCF (arbitrary fluorescence units)) [1]: 720

Cc1cn2c(nc(=O)c3cccnc32)s1
GTP binding signal, raw median fluorescence (lower = inhibition) (MCF (arbitrary fluorescence units)) [1]: 126

Cc1ccc(C(=O)COC(=O)c2ccc3c(c2)C(=O)N(c2cccc4ncccc24)C3=O)cc1
GTP binding signal, raw median fluorescence (lower = inhibition) (MCF (arbitrary fluorescence units)) [1]: 151

O=C(O)c1ccccc1NCCc1ccc(Cl)cc1
GTP binding, percent of control [2]: 87%
outcome [3]: inactive

COc1ccc(-c2cc(C#N)nc(N3CCNCC3)n2)cc1
GTP binding, percent of control [2]: 153%
outcome [4]: inactive
GTP binding signal, raw median fluorescence (lower = inhibition) (MCF (arbitrary fluorescence units)) [1]: 182
outcome [3]: inactive

COc1ccc(C2CC(c3ccccc3)=NN2c2ccc(S(N)(=O)=O)cc2)cc1 (configuration not stated)
GTP binding, percent of control [2]: 84.1%
outcome [4]: inactive
GTP binding signal, raw median fluorescence (lower = inhibition) (MCF (arbitrary fluorescence units)) [1]: 260 and 239
outcome [3]: inactive

CCc1ccc(NS(=O)(=O)c2ccc3[nH]cc(C(=O)N4CCc5ccccc54)c(=O)c3c2)cc1
GTP binding, percent of control [2]: 62.6%
outcome [4]: inactive
GTP binding signal, raw median fluorescence (lower = inhibition) (MCF (arbitrary fluorescence units)) [1]: 167
outcome [3]: inactive

Cc1ccc(NC(=O)C2=C(c3ccccc3)S(=O)(=O)CCS2(=O)=O)cc1
fluorescence, percent of control (lower = inhibition) [5]: 22.2%
GTP binding, percent of control [2]: 79.3%
outcome [4]: inactive
GTP binding signal, raw median fluorescence (lower = inhibition) (MCF (arbitrary fluorescence units)) [1]: 222
outcome [3]: inactive

NS(=O)(=O)c1ccc(N2N=C(c3ccccc3)CC2c2cccc(F)c2)cc1 (configuration not stated)
GTP binding, percent of control [2]: 50% and 86.8%
outcome [4]: inactive
GTP binding signal, raw median fluorescence (lower = inhibition) (MCF (arbitrary fluorescence units)) [1]: 0 and 100
outcome [3]: inactive

CC(=O)c1ccc(NC(=S)NC(=O)CC(C)C)cc1
RGS16–Galpha-o binding response [6]: 21.8%
RGS19–Galpha-o binding response [7]: 162%
RGS4–Galpha-o binding response [8]: 91.6% (active)
RGS7–Galpha-o binding response [9]: 91.6%
RGS8–Galpha-o binding response [10]: 81.4%
inhibition [11]: 3.2% (inactive)
binding response (% of control) [12]: 99.1% (inactive)
response (percent of control binding) [13]: 86.2% (inactive)
response (% of control binding) [14]: 93.9% (inactive)
binding response (% of control) [15]: 93.6% (inactive)
response (percent of control binding) [16]: 87.5% (inactive)

Cc1c(CN2CCCC(C(=O)c3cccc(Cl)c3)C2)c(=O)n(-c2ccccc2)n1C (configuration not stated)
RGS16–Galpha-o binding response [6]: 97.1%
RGS19–Galpha-o binding response [7]: 50.3%
RGS4–Galpha-o binding response [8]: 107% (active)
RGS7–Galpha-o binding response [9]: 230%
RGS8–Galpha-o binding response [10]: 95%
inhibition [11]: -1.5% (inactive)
binding response (% of control) [12]: 102% (inactive)
response (percent of control binding) [13]: 106% (inactive)
response (% of control binding) [14]: 102% (inactive)
binding response (% of control) [15]: 103% (inactive)
response (percent of control binding) [16]: 104% (inactive)

COc1ccc(-n2c(SCC(=O)OC(C)C)nnc2-c2ccccn2)cc1
RGS16–Galpha-o binding response [6]: 242%
RGS19–Galpha-o binding response [7]: 103%
RGS4–Galpha-o binding response [8]: 106% (active)
RGS7–Galpha-o binding response [9]: 101%
RGS8–Galpha-o binding response [10]: 134%
inhibition [11]: -1.2% (inactive)
binding response (% of control) [12]: 99.1% (inactive)
response (percent of control binding) [13]: 96.9% (inactive)
response (% of control binding) [14]: 93.3% (inactive)
binding response (% of control) [15]: 97.2% (inactive)
response (percent of control binding) [16]: 60.1% (inactive)

CC(C)(C)NC(=O)c1cccc(NC(=O)Cc2ccc(Br)cc2)c1
RGS16–Galpha-o binding response [6]: -3.28%
RGS19–Galpha-o binding response [7]: 121%
RGS4–Galpha-o binding response [8]: 79.3% (active)
RGS7–Galpha-o binding response [9]: 76.6%
RGS8–Galpha-o binding response [10]: 70.2%
inhibition [11]: 1% (inactive)
binding response (% of control) [12]: 103% (inactive)
response (percent of control binding) [13]: 100% (inactive)
response (% of control binding) [14]: 99.4% (inactive)
binding response (% of control) [15]: 100% (inactive)
response (percent of control binding) [16]: 115% (inactive)

C/C(=N\NS(=O)(=O)c1ccc(Br)cc1)c1cccs1
RGS16–Galpha-o binding response [6]: -881%
RGS19–Galpha-o binding response [7]: 99.9%
RGS4–Galpha-o binding response [8]: 120% (active)
RGS7–Galpha-o binding response [9]: 106%
RGS8–Galpha-o binding response [10]: 95.4%
inhibition [11]: 1.5% (inactive)
binding response (% of control) [12]: 102% (inactive)
response (percent of control binding) [13]: 103% (inactive)
response (% of control binding) [14]: 103% (inactive)
binding response (% of control) [15]: 104% (inactive)
response (percent of control binding) [16]: 99.1% (inactive)
